Only some compounds are listed: those with a hit (about 5.9% of all), similar ones and a draw of the others.
KB-V1 cytotox – qHTS assay for MDR1-selective chemotherapeutics: Primary screen using the drug-selected MDR subline cells KB-V1; KB-V1 MDR cells viability, CellTiter-Glo, 72 h; Potency, µM (series often up to 46.1 µM), hits mostly cytotoxic; 400,000 compounds, 3.4% hits; also: % is scaled to controls: 0 for no effect and ±100 for the full control effect; nearly all actives have a fitted effect of over 60% in size
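Cells of the MDR subline KB-V1 are plated, dosed with compound at multiple concentrations, and incubated 72 h at 37 degrees C; CellTiter-Glo is then added and luminescence read after 10 min.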
HepG2 viability – qHTS for Inhibitors of TGF-b: Cytotox Counterscreen | HepG2 CAGA-GFP viability, ATP luminescence, 18 h | Potency, µM (highest dose often 46.1 µM), without a hit: at the top dose activity change, negative = cytotoxicity, usual class: cytotoxic | 410,000 compounds, 0.76% hits
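CellTiter-Glo luminescence gave cytotoxicity after 18 hours at 37 degrees C. The cells were HepG2 CAGA-GFP in 1% FBS DMEM, stimulated with 500 pg/mL TGF-beta after compound addition. %Activity was normalised to no-cell wells (complete cell-killing) and DMSO (no toxicity), and curves were fitted and classified.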
TGFb inhibitor – qHTS for Inhibitors of TGF-b; Potency, µM (doses to about 46.1 µM), for the others: at the top dose activity, negative = inhibition, usual class: inhibitors; HepG2 CAGA-GFP TGF-b/SMAD3 reporter, GFP fluorescence, 18 h; TGF-beta stimulated, 500 pg/mL final; 410,000 compounds, 1.2% hits; also: % is scaled to controls: 0 for no effect and ±100 for the full control effect; nearly all actives have a fitted effect of over 65% in size
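Read-out: total well GFP (ex488/em500-530) summed from mean per-cell fluorescence. Cells: HEPG2 CAGA-GFP, 1% FBS DMEM, 18 h at 37 degrees C with 500 pg/mL final TGF-beta. Unstimulated wells served as the full-inhibition control; stimulated DMSO wells = 0%.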
ATXN viability – Viability Counterscreen for Primary qHTS for Inhibitors of ATXN expression | 400,000 compounds, 0.49% hits | S2 cells (HEK-293 line with an ATXN2-luciferase reporter) viability, CellTiter-Fluor protease fluorescence, 24 h | AID 651635, 2014 | Potency, µM (doses to about 56.7 µM), actives largely listed as cytotoxic; also: nearly all actives have a fitted effect of over 40% in size
ATXN2 expr inh – Primary qHTS for Inhibitors of ATXN expression. HEK-293 ATXN2-luciferase reporter, luminescence, 24 h. Potency, µM (series often up to 57 µM), inactives show at the top dose activity change, negative = inhibition, usual class: inhibitors. 360,000 compounds, 0.72% hits. AID 1745845, 2022; also: % is scaled to controls: 0 for no effect and ±100 for the full control effect; nearly all actives have a fitted effect of over 55% in size
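qHTS (up to 57 uM final) was run with 24 h compound exposure of reporter cells at 37 °C. Each well was multiplexed: SteadyGlo luminescence measured ATXN2-luciferase expression after a fluorogenic Gly-Phe-AFC viability readout (25 uM final).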
KB-3-1 tox – qHTS assay for MDR1-selective chemotherapeutics: Primary screen using the parental adenocarcinoma cell KB-3-1 | KB-3-1 viability, CellTiter-Glo ATP luminescence, 72 h | Potency, µM (series often up to 46.1 µM), usual class: cytotoxic | 400,000 compounds, 1.4% hits | AID 1347075, 2019; also: % is scaled to controls: 0 for no effect and ±100 for the full control effect; nearly all actives have a fitted effect of over 60% in size
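72 h, 37 °C compound treatment of KB-3-1 parental cells; CellTiter-Glo added, 10 min, luminescence read. Data corrected against DMSO-only plates and normalized before curve fitting.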
An asterisk follows results filed as active. Calls follow the shape of the dose curve; as a rule, active = well fitted curve in the direction sought with a large enough effect; inconclusive = small, poorly fitted or top-dose-only effect, or another doubt; inactive = no such curve, though single readings can be large; an effect the other way counts as inactive or inconclusive. Potency is read from the fitted curve at half-maximal effect.

Screening COCCCn1c(=N)c(C(=O)NCc2ccc3c(c2)OCO3)cc2c(=O)n3cccc(C)c3nc21 returned KB-V1 cytotox inactive, HepG2 viability -2.9%, TGFb inhibitor 2.2%, ATXN viability inactive, ATXN2 expr inh -10.7% and KB-3-1 tox inactive.
`O=C(C1CCC(CNS(=O)(=O)c2cccc3nsnc23)CC1)N1CCN(c2ccccn2)CC1` (stereo not given) gave KB-V1 cytotox 18.4µM*, HepG2 viability -36.2%, TGFb inhibitor -3.4%, ATXN viability inactive, ATXN2 expr inh -10.2% and KB-3-1 tox inactive.
Screening CCCCOC(=O)c1ccc(NC(=O)c2ccc3c(c2)CCCN3S(C)(=O)=O)cc1 returned KB-V1 cytotox inconclusive, HepG2 viability -31.2%, TGFb inhibitor -9.8%, ATXN viability inconclusive, ATXN2 expr inh 7.08µM* and KB-3-1 tox inactive.
For CC1CC(=O)c2c(cc3c(-c4c(O)cc(O)c5c(O)c6c(cc45)OC(C)CC6=O)c(O)cc(O)c3c2O)O1 (stereo not given) the results were KB-V1 cytotox inconclusive, HepG2 viability -103.2%, TGFb inhibitor inconclusive, ATXN viability inactive, ATXN2 expr inh 20µM* and KB-3-1 tox inconclusive.
Screening Cc1cc(CC(C)C)n(-c2nc3ccccc3c(=O)n2OCC(=O)N(C)C)n1 returned KB-V1 cytotox inactive, HepG2 viability 14.4%, TGFb inhibitor inconclusive, ATXN viability inactive, ATXN2 expr inh 27.9% and KB-3-1 tox inactive.
`CC(=O)Nc1ccc(S(=O)(=O)Nc2ccc3c(c2)CCC3)cc1` gave KB-V1 cytotox inactive, HepG2 viability -10.4%, TGFb inhibitor -19.7%, ATXN viability inactive, ATXN2 expr inh -22.3% and KB-3-1 tox inactive.
CCSc1ncc(Cl)c(C(=O)Nc2c(C(=O)Nc3cccc(C)c3)oc3ccccc23)n1 was read as HepG2 viability -14.2%.
For COC(=O)c1ccc(C2Nc3c(C)cc(C)cc3C3C=CCC32)cc1 (stereo not given) the results were KB-V1 cytotox inconclusive, HepG2 viability -26.2%, TGFb inhibitor -22.2%, ATXN viability inactive, ATXN2 expr inh 8.1% and KB-3-1 tox inactive.
`CCc1cccc(NC(=O)Cn2c(=O)n(CCCCCC(=O)NCc3ccc(F)cc3)c(=O)c3sccc32)c1` gave KB-V1 cytotox inactive, HepG2 viability -19.1%, TGFb inhibitor -14.5%, ATXN viability inactive, ATXN2 expr inh -5.7% and KB-3-1 tox inactive.
`Cc1ccc(O)c(NC(=S)NC(=O)/C=C/c2ccco2)c1` gave KB-V1 cytotox inconclusive, HepG2 viability -12.3%, TGFb inhibitor -13.3%, ATXN viability inactive, ATXN2 expr inh 35.9% and KB-3-1 tox 10.3µM*.
Screening COc1ccccc1C1=NC(c2ccc(F)cc2)N=C1C (stereo not given) returned KB-V1 cytotox inconclusive, HepG2 viability -4.5%, TGFb inhibitor -5.5%, ATXN viability inactive, ATXN2 expr inh 1.6% and KB-3-1 tox 18.4µM*.
For Cc1csc2nc(COC(=O)CNC(=O)c3ccccc3)cc(=O)n12 the results were KB-V1 cytotox inactive, HepG2 viability -11.1%, TGFb inhibitor 4.4%, ATXN viability inactive, ATXN2 expr inh -6.8% and KB-3-1 tox inactive.
For COc1ccc(C(=O)c2c(C(F)(F)F)oc3c2C(=O)c2ccccc2C3=O)cc1OC the results were KB-V1 cytotox 9.2µM*, HepG2 viability 3.55µM*, TGFb inhibitor 3.98µM*, ATXN viability 28.2µM*, ATXN2 expr inh inconclusive and KB-3-1 tox 9.2µM*.
For COc1ccc2cc(CN(Cc3cccnc3)S(=O)(=O)c3ccccc3)c(=O)[nH]c2c1 the results were KB-V1 cytotox 16.4µM*, HepG2 viability -4.5%, TGFb inhibitor 11.6%, ATXN viability inactive, ATXN2 expr inh 2.4% and KB-3-1 tox inconclusive.
O=C(Nc1ccc(Cl)cn1)c1ccc([N+](=O)[O-])o1 was read as KB-V1 cytotox inconclusive, HepG2 viability 17.8µM*, TGFb inhibitor 11.2µM*, ATXN viability inactive, ATXN2 expr inh inconclusive and KB-3-1 tox inactive.

Screening results (PubChem BioAssay)
